Source: PubChem (National Center for Advancing Translational Sciences (NCATS))
GLP1R cytotox: cytotoxicity counter-screen for GLP-1 receptor inverse agonists; HEK293 cAMP-luciferase reporter cells, luminescence, 24 h; Potency, µM (doses to about 38.3 µM), actives largely listed as inhibitors; hit rate 0.13% among 410,000;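 note: loss of luciferase light is scored as toxicity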
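Step one: seed cells (200 cells/uL, DMEM with 10% Nu serum, 1% pen-strep). Step two: 12-hour incubation at 37 deg C. Step three: pin 23 nL compound, incubate 24 hr. Step four: add luciferase reagent, read luminescence 12 min later.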
GLP1R ag: agonists of human GLP-1 receptor | P43220 | hit rate 0.007% among 380,000 | AID 624172 | HEK293 GLP-1R CRE-luciferase, luminescence, 4-6 h; cells express a hypersensitive GLP-1R form | Potency, µM (top dose mostly 45.6 µM), most hits filed as activators
rTrxR1 inhibitor: blocks rat thioredoxin reductase 1 | O89049 | recombinant rTrxR1, NADPH fluorescence consumption, selenite substrate | Potency, µM (titrated, usually from 114 µM), actives largely listed as inhibitors | hit rate 1% among 390,000; note: nearly all actives have a fitted effect of over 65% in size
Target sequence (O89049 whole entry, looked up): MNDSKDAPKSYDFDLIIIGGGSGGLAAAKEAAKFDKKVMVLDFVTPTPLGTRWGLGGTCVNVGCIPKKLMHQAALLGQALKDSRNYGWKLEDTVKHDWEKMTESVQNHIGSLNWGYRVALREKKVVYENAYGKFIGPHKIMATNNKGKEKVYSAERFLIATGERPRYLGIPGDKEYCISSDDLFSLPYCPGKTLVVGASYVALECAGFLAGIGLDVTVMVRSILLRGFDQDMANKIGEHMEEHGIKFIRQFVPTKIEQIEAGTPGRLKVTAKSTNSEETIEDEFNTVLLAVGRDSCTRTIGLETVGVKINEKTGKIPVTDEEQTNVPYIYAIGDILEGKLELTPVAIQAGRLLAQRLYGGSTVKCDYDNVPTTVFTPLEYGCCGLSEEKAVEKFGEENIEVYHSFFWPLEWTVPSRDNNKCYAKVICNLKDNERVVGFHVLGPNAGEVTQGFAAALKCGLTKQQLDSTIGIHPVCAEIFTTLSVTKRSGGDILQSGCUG
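Rat TrxR1 (90 nM in the dispensed reagent) was pre-reduced with 400 uM NADPH for 5 min at room temperature, then incubated with compound for 15 min. After 400 uM selenite was added, NADPH fluorescence (Ex 340/Em 450 nm) was followed for 8 min.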
mIDH1 inhibitor: human IDH1 R132H inhibition; AID 602179; Potency, µM (top dose mostly 76.6 µM), usual class: inhibitors; IDH1-R132H enzyme, NADPH consumption, diaphorase/resazurin fluorescence; hit rate 0.093% among 390,000; O75874; note: nearly all actives have a fitted effect of over 65% in size
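IDH1-R132H (0.5 ug/mL dispensed) in pH 7.5 Tris buffer was preincubated 30 min with compound, then given a substrate mix of 0.016 mM NADPH and 2 mM alpha-KG for 80 min at room temperature; remaining NADPH was read by diaphorase/resazurin fluorescence.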
GLP-1R inv ag: GLP-1 receptor (human) inverse agonism; P43220; HEK293 GLP-1R CRE-luciferase, luminescence, 24 h; GLP-1R form is constitutively active; Potency, µM (series often up to 38.3 µM), most hits filed as inhibitors; hit rate 1.6% among 410,000; AID 624417; note: nearly all actives have a fitted effect of over 55% in size
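Inverse agonists were sought by their lowering of basal cAMP reporter luciferase output in HEK293 cells stably carrying constitutively active human GLP-1R, after 24 h compound treatment.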
TrxR1 substrate: is turned over as a substrate by rat TrxR1; O89049; purified TrxR1 substrate turnover, NADPH consumption readout; Potency, µM (titrated, usually from 114 µM); hit rate 0.01% among 390,000; note: nearly all actives have a fitted effect of over 50% in size
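Rat TrxR1, dispensed at 90 nM, was prereduced with 400 uM NADPH (final) for 5 min at ~22 deg C, then incubated with compound 15 min before 400 uM selenite. A first-read NADPH fluorescence drop versus no-compound background flagged substrates.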
Numbers stand for hits; - = inactive; ? = inconclusive; . = no result given; [ ] = dose if it differs, or a comment. Only some compounds are listed: those with a hit (about 2.7% of all), similar ones and a draw of the others. Calls come from the whole dose curve; as a rule, active = well fitted curve in the direction sought with a large enough effect; inconclusive = small, poorly fitted or top-dose-only effect, or another doubt; inactive = no such curve, though single readings can be large; an effect the other way counts as inactive or inconclusive.

SMILES	GLP1R cytotox	GLP1R ag	rTrxR1 inhibitor	mIDH1 inhibitor	GLP-1R inv ag	TrxR1 substrate
COC(=O)c1ccc(NC(=O)C(=O)NCCc2sc(-c3cccc(F)c3)nc2C)cc1	-	.	-	-	-	-
CC1=NOC(=O)/C1=C\c1ccc(-c2cccc(Cl)c2)o1	?	-	?	36.9µM	-	-
CCn1cc(C(=O)NCCCN2CCCC(C)C2)c(=O)c2cc(S(=O)(=O)N3CCc4ccccc4C3)ccc21 (stereo unspecified)	-	-	-	-	10µM	-
COc1cccc(C2c3[nH]c4ccccc4c3C[C@H]3C(=O)N(C4CCN(Cc5ccccc5)CC4)CC(=O)N23)c1 (stereo partly specified)	-	-	-	-	2µM	-
CCN1CCCn2c1nc1c2c(=O)n(C)c(=O)n1C	-	-	79µM	-	-	-
O=C(N/N=C\c1ccccc1)c1cccc(C(=O)N/N=C\c2ccccc2)n1	-	-	-	-	-	-
CCCCCCCCCCCNC(=O)c1ccoc1C	-	-	20µM	-	?	-
c1ccc(Oc2nc(-c3ccccn3)nc3ccccc23)cc1	?	-	-	-	?	-
Cc1cccc(C(=O)OCC(=O)c2c(N)n(CC(C)C)c(=O)n(C)c2=O)c1[N+](=O)[O-]	-	-	-	-	?	-
COc1ccc(-c2oc(NC(=O)CSc3ncn[nH]3)c(C#N)c2-c2ccc(OC)cc2)cc1	-	-	-	-	-	-
CCOc1ccccc1-n1c(CN2CCN(C(=O)c3ccco3)CC2)nc2ccccc2c1=O	-	-	20µM	-	-	-
O=C(C1CCCCC1)N(Cc1cccnc1)c1nc2c(F)cccc2s1	-	.	-	-	8.91µM	-
O=S(=O)(NC(=NCc1ccccc1)c1ccc(F)cc1)c1ccc(Cl)cc1	-	-	-	-	11µM	-
N#C/C(=C\c1ccc(OCc2cccc(C(=O)O)c2)cc1)C(=O)NCc1ccco1	-	-	-	-	8.9µM	-
CC(C)=CCC[C@H](C)C[C@@H]1Cc2[nH][nH]c(=O)c2[C@H](c2ccc(Cl)cc2)O1	-	-	.	.	?	.
Cc1ccc2nc(/C=C/c3ccc(N(C)C)cc3)ccc2c1	.	.	-	.	.	-
CN(C)c1ccc(/C=C/c2c3c(nc4ccccc24)CCCC3)cc1	.	.	-	.	.	-
COc1cc(C2Nc3cccc4cccc(c34)N2)cc(OC)c1OC(C)=O	?	-	35µM	-	-	-
O=C(NCCc1ccccc1)C1(c2cccs2)CCOCC1	-	.	-	-	-	-
O=C(OCCN1C(=O)c2cccc3c(N4CCOCC4)ccc(c23)C1=O)c1ccc(Cl)cc1Cl	-	-	-	-	1.3µM	-
CCN(C(=O)CN(C)S(=O)(=O)c1ccc2c(c1)c(=O)n(C)c(=O)n2C)c1ccc(OC)cc1	-	-	-	-	-	-
O=C(CC1C(=O)N(c2ccccc2)C(=S)N1c1ccccc1)c1ccc(Br)cc1 (stereo unspecified)	-	-	-	-	11µM	-
N#CCC(=O)N/N=C\c1cccc(OC/C=C/c2ccccc2)c1	-	-	-	-	3.2µM	-
COC(=O)C[C@H]1c2cc(C(F)(F)F)ccc2S(=O)(=O)N1C(C)C	.	.	-	.	.	-
COC(=O)c1ccc(CSc2ccccc2NC(=S)Nc2cccc(SC)c2)o1	-	-	.	-	13µM	.
SMILES	GLP1R cytotox	GLP1R ag	rTrxR1 inhibitor	mIDH1 inhibitor	GLP-1R inv ag	TrxR1 substrate
COc1cc(C(=O)Nc2ccc3oc(-c4ccccc4)nc3c2)cc(OC)c1OC	?	.	-	-	?	-
C#CCOc1nc(C)cc(C)c1S(=O)(=O)c1ccccc1C	-	-	-	-	?	-
COCCn1c(C)cc(O)c(C(c2ccccc2F)N2CCN(c3ccccc3)CC2)c1=O (stereo unspecified)	-	.	?	-	-	-
Oc1ccc(Cl)cc1C1C=C(c2ccc3c(c2)OCO3)NC(c2cc(Br)ccc2F)N1 (stereo unspecified)	.	.	?	.	.	-[0.457 µM]
COc1ccc(CNC(=O)CS(=O)Cc2nc(-c3ccc(OC)c(OC)c3)oc2C)cc1 (stereo unspecified)	-	-	-	-	-	-
C/C(=N\NC(=S)NCCc1ccccc1)c1ccc(Cl)cc1	?	?	-	-	10µM	-
O=C(Cc1ccc(NC(=O)N2CCCCc3ccccc32)cc1)Nc1ccccc1Br	-	.	-	-	3.2µM	-
COc1ccc2[nH]c(C(O)C(O)c3nc4c(OC)c(OC)ccc4[nH]3)nc2c1OC (stereo unspecified)	.	.	-	.	.	-
COc1cccc(C(=O)Nc2nc(-c3nnn(-c4ccccc4C(F)(F)F)c3C)ns2)c1	-	.	-	-	5.6µM	-
Cc1cc(Nc2cccc(Cl)c2)nc2ccc(NC(=O)Cc3cccc(C(F)(F)F)c3)cc12	?	-	-	-	4µM	-
COc1cccc(Cn2cnc3c2c(=O)n(C)c(=O)n3C)c1	-	.	-	-	-	-
CCN(CC)CCOC(=O)/C=C/c1ccccc1	-	-	-	-	-	-
COc1nc(C)cc(C)c1S(=O)(=O)c1ccccc1C	-	-	-	-	?	-
Cc1nnsc1S(=O)c1ccc(Cl)cc1 (stereo unspecified)	-	-	-	-	-	-
O=C(CCN1CCc2ccccc2C(c2ccccc2)C1)c1ccc2c(c1)OCCO2 (stereo unspecified)	?	-	1.1µM	-	?	-
Cc1ccc(S(=O)(=O)C2CCN(c3nc(-c4cccs4)nc4ccccc34)CC2)cc1	.	.	-	.	.	-
COC(=O)c1sccc1S(=O)(=O)N(CC(=O)Nc1c(C)cccc1C)c1ccc(C)c(C)c1	-	.	-	-	?	-
COc1cccc(NC(=O)CC2NCCNC2=O)c1 (stereo unspecified)	-	.	-	-	-	-
NC(=O)[C@H]1CC2(CC(c3cccc(NC(=O)COc4ccc(Cl)cc4)c3)=NO2)CN1C(=O)c1ccc(Cl)cc1 (stereo partly specified)	-	-	-	-	?	-
Cc1ccc(N(CCC(=O)O)S(=O)(=O)c2ccccc2)cc1	-	-	-	-	-	-
CN(C)CCN(Cc1ccccc1)S(=O)(=O)c1ccc2[nH]c(=O)ccc2c1	-	-	-	-	-	-
CCOc1ccccc1NC(=O)c1nnn(-c2ccc3c(c2)OCCO3)c1N	-	-	-	-	2.51µM	-
O=C(CCl)N=c1sccn1Cc1ccccc1Cl	?	-	25µM	-	?	-
C=C(Br)Cn1c(CCC)nc2ccccc21	-	-	-	-	3.5µM	-
